In the library only some 2.7% were active in any assay of this set; here they are far more common.
BRCA1 expr up = qHTS Assay to Identify Small Molecule Activators of BRCA1 Expression. MCF7-BRCA1-FFLuc reporter, luminescence, 48 h; response scale: scaled: vehicle 0%, 10 µM genistein 100%. Potency, µM (highest dose often 46.1 µM), for the others: top-dose activation, most hits filed as activators. actives 1.1% (n = 380,000). AID 624202, 2012; further: nearly all actives have a fitted effect of over 80% in size
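Luminescence from a BRCA1-driven firefly luciferase in MCF7 cells was read after 48 h compound exposure at 37 C. Data normalized against DMSO and a 10microM genistein activation control, then curve-fitted across the titration.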
a7 integrin act = qHTS for Activators of Integrin-Mediated Alleviation for Muscular Dystrophy; Potency, µM (doses to about 38.3 µM), for inactives: top-dose activation, most hits filed as activators; AID 624291, 2012; actives 0.064% (n = 350,000); alpha7betagal myoblasts, beta-gal FDG fluorescence, 48 h;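 further: 100% = response of the positive control SU9516; nearly all actives have a fitted effect of over 60% in size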
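Alpha7betagal+/- myoblasts (passage 13) were plated 16-24 hr, then exposed to compounds (1:260 dilution of DMSO stock) for 48 hours at 37C. After MPER lysis, β-galactosidase reporter activity was read as FDG fluorescence (ex 480/em 540) after 30 minutes.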
GLP-1R inv ag = qHTS of GLP-1 Receptor Inverse Agonists (Inhibition Mode) | actives 1.6% (n = 410,000) | Glucagon-like peptide 1 receptor (Homo sapiens), P43220 | HEK293 GLP-1R CRE-luciferase, luminescence, 24 h; GLP-1R form is constitutively active | Potency, µM (top dose mostly 38.3 µM), without a hit: at the highest dose activity change, negative = inhibition, usual class: inhibitors; further: on the % scale 0 is the no-effect control and ±100 the full control effect; nearly all actives have a fitted effect of over 55% in size
Target sequence (P43220 whole entry, looked up): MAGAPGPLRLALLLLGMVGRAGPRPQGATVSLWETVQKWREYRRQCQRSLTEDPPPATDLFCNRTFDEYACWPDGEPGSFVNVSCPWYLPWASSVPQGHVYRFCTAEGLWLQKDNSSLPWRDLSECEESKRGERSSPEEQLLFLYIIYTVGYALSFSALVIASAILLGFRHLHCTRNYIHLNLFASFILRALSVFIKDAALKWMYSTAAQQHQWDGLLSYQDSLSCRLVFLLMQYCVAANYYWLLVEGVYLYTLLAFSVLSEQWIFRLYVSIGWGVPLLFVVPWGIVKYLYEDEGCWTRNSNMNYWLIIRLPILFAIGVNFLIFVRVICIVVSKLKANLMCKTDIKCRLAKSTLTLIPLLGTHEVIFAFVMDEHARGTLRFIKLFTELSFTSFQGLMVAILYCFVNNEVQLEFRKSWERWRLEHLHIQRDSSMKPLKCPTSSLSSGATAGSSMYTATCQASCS
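Constitutively active GLP-1R drives a cAMP-responsive luciferase in stably transfected HEK293 cells; test compounds are added after overnight (12 h) attachment and left 24 hr, and signal loss in luminescence marks inhibition.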
HEK293 tox = qHTS of GLP-1 Receptor Inverse Agonists: Cytotox Screen; HEK293 cAMP-luciferase reporter cells, luminescence, 24 h; Potency, µM (series often up to 38.3 µM), for inactives: at the top dose activity change, negative = inhibition, hits mostly inhibitors; actives 0.13% (n = 410,000); AID 624418, 2012;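 further: loss of luciferase light is scored as toxicity; on the % scale 0 is the no-effect control and ±100 the full control effect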
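Step one: seed cells (200 cells/uL, DMEM with 10% Nu serum, 1% pen-strep). Step two: 12-hour incubation at 37 deg C. Step three: pin 23 nL compound, incubate 24 hr. Step four: add luciferase reagent, read luminescence 12 min later.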
GLP1R ag = qHTS of GLP-1 Receptor Agonists. actives 0.007% (n = 380,000). AID 624172, 2012. HEK293 GLP-1R CRE-luciferase, luminescence, 4-6 h; cells express a hypersensitive GLP-1R form. Potency, µM (highest dose often 45.6 µM), for the others: top-dose activation, usual class: activators. Glucagon-like peptide 1 receptor (Homo sapiens), P43220; further: % of control where 0% means no effect
Active calls of the source: *; ? = inconclusive; nt = not tested or not shown. The call rests on the fitted dose curve; in most records, active means well fitted curve in the direction sought with a large enough effect; inconclusive means small, poorly fitted or top-dose-only effect, or another doubt; inactive means no such curve, though single readings can be large; an effect the other way counts as inactive or inconclusive. Potency means the concentration at half of the fitted maximal effect.

SMILES | BRCA1 expr up | a7 integrin act | GLP-1R inv ag | HEK293 tox | GLP1R ag
Cc1cc(C(=O)CN2C(=O)NC3(CCCCC3C)C2=O)c(C)n1Cc1cccs1 (configuration not stated) | 4.5µM* | 4% | ? | -1% | 1%
COc1ccc(-n2cc(-c3ccccc3)c3c(N4CCOCC4)ncnc32)cc1 | -82% | 31% | 3.5µM* | -15% | 8%
Cc1cccc(NC(=O)Cc2noc3ccccc23)c1 | 11µM* | 15% | 0% | -5% | -12%
COc1ccc(NC(=O)Cn2ncc3c([nH]c4ccccc43)c2=O)cc1Cl | nt | nt | 1% | -3% | nt
O=C(N/N=C/c1ccccc1F)c1ccccc1OCc1ccccc1 | -27% | 9% | 7.9µM* | 1% | 21%
O=C(N/N=C/c1ccc[nH]1)c1sc2ccccc2c1Cl | -64% | -26% | 10µM* | ? | 2%
CC(C)c1c(C(=O)N/N=C/c2cccc3ccccc23)nnn1-c1nonc1N | -47% | -22% | 6.3µM* | -20% | -2%
O=C(CSc1nc(=O)[nH]c2c1CCC2)Nc1cc(C(F)(F)F)ccc1Cl | nt | nt | 8% | -1% | nt
Cc1ccc(NC(=O)CN2C(=O)C3C4C=CC(C4)C3C2=O)cc1 (configuration not stated) | -3% | -27% | 9% | 0% | -2%
O=[N+]([O-])c1ccccc1/C=C/c1ccnc2ccccc12 | 4% | nt | nt | nt | nt
CN(c1ccccc1)S(=O)(=O)c1cc(C(=O)N2CCN(c3ccccn3)CC2)ccc1Cl | -32% | -6% | 13µM* | -24% | -13%
Fc1cccc(CSc2ccc(-c3cccs3)nn2)c1 | nt | nt | 0% | 27% | nt
Cc1ccc(Cn2c(C(C)Nc3nc(-c4ccc(F)cc4)cs3)nc3cc(C(F)(F)F)ccc32)cc1 (configuration not stated) | -33% | 1% | 10µM* | -14% | 0%
O=C1N/C(=N\N=C\c2cccs2)SC1Cc1ccc(Cl)cc1 (configuration not stated) | -37% | 2% | 18% | 12% | -14%
Cn1c(=O)cc(SCC(=O)N2CCCC2)c2ccccc21 | -28% | 1% | 18% | -14% | 6%
COc1ccc(NC(=O)C2COc3ccccc3C2)cc1Cl (configuration not stated) | nt | nt | ? | -28% | nt
CC1(C(=O)Nc2ccccc2Cc2ccccc2)CCN1Cc1ccccc1Cl (configuration not stated) | -13% | nt | ? | 2% | -6%
N#CN=c1snc(-c2ccccc2)n1-c1ccc(Cl)cc1 | -47% | nt | nt | nt | nt
CC(C)(C)c1ccc(C(=O)NNc2cc(N3CCCCC3)nc(N3CCCCC3)n2)cc1 | -37% | 10% | 3.2µM* | ? | -9%
COc1cc(Br)c(/C=C/c2ccc3cccc(O)c3n2)cc1OC | -17% | -32% | ? | -22% | 4%
COc1ccc(N(CC(=O)Nc2cc(Cl)ccc2OC)S(=O)(=O)c2c(C)noc2C)cc1 | -90% | -17% | 4.5µM* | -26% | 10%
Cn1cccc1-c1nc2ccc(NC(=O)c3ccc([N+](=O)[O-])cc3)cc2[nH]1 | 0% | 11% | -7% | -11% | 0%
CCOC(=O)c1sc(NC(=O)C(C)(C)C)cc1C | 3.2µM* | -8% | -25% | -26% | -3%
Clc1ccc(-c2cc3ccccc3nc2N2CCCC2)cc1 | -9% | 2% | ? | -20% | -2%
N=c1c2c(-c3ccccc3)c(-c3ccccc3)n(Cc3ccco3)c2ncn1CCO | -55% | -51% | ? | 7.9µM* | -11%
SMILES | BRCA1 expr up | a7 integrin act | GLP-1R inv ag | HEK293 tox | GLP1R ag
CC(C)N(CCO)C(=O)CCc1nnc(CCCc2ccccc2)o1 | 41% | 13µM* | 17% | 9% | 13%
CC1CCN(c2ccccc2NC(=S)NC(=O)c2cccs2)CC1 | -29% | 6% | ? | ? | 16%
Cc1cc(-c2nc(-c3ccc(C(C)(C)C)cc3)no2)no1 | 7.1µM* | ? | 7% | 9% | -6%
COC(=O)c1ccc(OCC(=O)c2ccc(C)c(C)c2)cc1 | ? | 13% | -6% | -7% | -4%
CCOc1cc(S(=O)(=O)n2cc(-c3ccc(F)cc3)c(N)n2)cc(OCC)c1OCC | -63% | 11% | 2.2µM* | ? | 1%
CC(C)(c1ccc(O)c([N+](=O)[O-])c1)c1ccc(O)c([N+](=O)[O-])c1 | -2% | 24% | -42% | -33% | 8%
Cc1ccc([C@H]2C(C(=O)O)=CC[C@@H](c3ccc(C(C)C)cc3)N2S(=O)(=O)c2ccc(C)cc2)cc1 | -5% | 10% | ? | -10% | -5%
Cc1c(C(=O)NN2CCCCC2)nn(-c2ccc(Cl)cc2Cl)c1-c1ccc(Cl)cc1 | nt | nt | nt | nt | -4%
COc1cc(CCC(C)=O)ccc1OC(=O)c1c(F)cccc1Cl | 8.9µM* | -29% | ? | -14% | 28%
COc1ccc(N2CC(NC(=O)CCc3ccccc3)CC2=O)cc1OC (configuration not stated) | 6% | nt | 3% | -3% | 0%
O=C(NC1=NCCS1)c1ccc(-c2ccc(Cl)cc2)o1 | 2.8µM* | 7% | ? | 3% | 0%
CC(C)(C)c1ccc(C(=O)NCC(c2cccs2)S(=O)(=O)c2ccccc2)cc1 (configuration not stated) | nt | nt | 2.8µM* | 1% | nt
N#C[C@H]1C[C@H]2C[C@@H]2N1C(=O)[C@@H](N)C12CC3CC(CC(O)(C3)C1)C2 | nt | nt | nt | nt | -4%
Cc1cccc(CSc2cn(CC(=O)N3CCCCCC3)c3ccccc23)c1 | nt | nt | ? | 0% | nt
COc1ccc(C2OC(=O)CC2C(=O)NCc2ccc(Cl)cc2)cc1OC (configuration not stated) | 8.9µM* | -19% | 15% | 4% | 1%
CCCCc1ccc(NC(=O)CC(C)(C)C)cc1 | 13µM* | -12% | 11µM* | 8% | 12%
CCN(CC(=O)Nc1ccccc1C(F)(F)F)C(=O)c1ccccc1OCc1ccc(F)cc1 | -34% | -4% | 10µM* | -2% | -1%
C=C1C=C(C)n2ncc(C(=O)Nc3cccc(C(=O)Nc4cccc(C(F)(F)F)c4)c3)c2N1 | 10% | nt | nt | nt | nt
CCCC(=O)C1=C(O)C(C(=O)OC)C(C)(C)CC1=Nc1ccccc1 (configuration not stated) | 16% | 25% | ? | 91% | 3%
Cc1sc(-c2cc3c([nH]c2=O)CC(c2ccccc2)CC3=O)nc1-c1ccc(Cl)cc1 (configuration not stated) | nt | nt | 1.3µM* | ? | nt
